Data from PubChem BioAssay AID1851 (National Center for Advancing Translational Sciences (NCATS), 2009).
The campaign covered roughly 16,000 compounds. About 5,100 (32%) were called active. Not shown: some 25% with an inconclusive outcome. The call rests on the fitted dose curve; in most records, active means well fitted curve in the direction sought with a large enough effect; inconclusive means small, poorly fitted or top-dose-only effect, or effect the other way; inactive means no such curve, though single readings can be large or run the other way. Some of the results follow.
On the % scale 0 is the no-effect control and ±100 the full control effect.

These molecules were tested against Cytochrome P450 3A4 (Homo sapiens) (UniProt P08684) (assay: Cytochrome panel assay with activity outcomes). Settings: recombinant CYP, pro-luciferin dealkylation, luminescence, p450-cyp3a4; series mostly up to 57.1 µM.
Cytochrome P450 3A4 (Homo sapiens), sequence (P08684 whole entry, looked up): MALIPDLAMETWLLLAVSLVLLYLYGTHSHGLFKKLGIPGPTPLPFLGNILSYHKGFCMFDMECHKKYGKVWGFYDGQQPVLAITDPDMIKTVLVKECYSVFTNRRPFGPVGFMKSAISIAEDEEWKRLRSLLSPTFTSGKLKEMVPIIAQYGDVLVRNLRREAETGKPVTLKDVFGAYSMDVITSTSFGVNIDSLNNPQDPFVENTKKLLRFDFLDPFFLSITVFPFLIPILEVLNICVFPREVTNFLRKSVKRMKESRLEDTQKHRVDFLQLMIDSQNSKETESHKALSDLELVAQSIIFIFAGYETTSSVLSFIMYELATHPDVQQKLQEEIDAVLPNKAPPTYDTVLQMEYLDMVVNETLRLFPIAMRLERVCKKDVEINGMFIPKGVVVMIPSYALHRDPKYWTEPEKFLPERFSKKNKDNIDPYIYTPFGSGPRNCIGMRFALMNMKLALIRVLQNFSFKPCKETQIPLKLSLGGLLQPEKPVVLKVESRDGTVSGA
For CCC(C)NC(=O)c1c(C)cc(=O)oc1C (stereo not given), the AC50 was “inactive”. COc1ccc(/C=C(\C#N)C(=O)NCC2CCCO2)cc1OC (stereo not given) was tested, and the AC50 was “inactive”. Cc1ccccc1-c1nc(NC2CC2)c2ccccc2n1 was tested, and the AC50 was 3.98 µM (active). Cc1cc(C)nc(NS(=O)(=O)c2ccc(N)cc2)n1 was tested, and the AC50 was “inactive”. With COC(=O)[C@@]1(Cc2ccc(F)cc2)[C@@H]2[C@@H](CC(=O)[C@H]2CC(=O)C(=O)N(C)C)CN1C(=O)c1ccccc1 the AC50 was 6.31 µM (active). With CCC(=O)NC(NC(=O)CC)C(Cl)Cl the AC50 was “inactive”. For Cc1nc(NS(=O)(=O)c2ccccc2C)c2c3c(sc2n1)CCC3, the AC50 was 8.91 µM (active). With COCCNC(=O)CCn1nc(-c2ccc(Cl)cc2)ccc1=O the AC50 was “inactive”. In the case of CC1CCC(C(=O)O)([C@H](Br)C(=O)O)CC1 (stereo not given in full), the activity, negative = inhibition is reported as -2.61% [at 11.4 µM] (inactive). In the case of COc1ccc(C(=O)Oc2cc(/C=N/NS(=O)(=O)c3ccc(C)cc3)ccc2OC)cc1, the activity, negative = inhibition is reported as -26% [at 2.29 µM] (inactive). c1ccc(C(CCN2CC3CCC(CC3)C2)c2ccccc2)cc1 was tested, and the activity, negative = inhibition was -1.84% [at 11.4 µM] (inactive). For COc1ccc(C2C(C(=O)c3ccco3)=C(O)C(=O)N2Cc2cccnc2)cc1OC (stereo not given), the AC50 was “inactive”. For Cc1ccc(C(=O)N/N=C/c2ccc([N+](=O)[O-])s2)cc1, the AC50 was “inactive”. In the case of CCCC(=O)n1nc(-c2cccnc2)nc1N, the activity, negative = inhibition is reported as 0.62% [at 2.29 µM] (inactive). In the case of Cc1ccc(NC(=O)CSCC(=O)Nc2ccc(N3CCOCC3)c(Cl)c2)cc1, the AC50 is reported as 3.55 µM (active). In the case of O=C(O)CNC(=O)c1ccccc1O, the activity, negative = inhibition is reported as -5.63% [at 11.4 µM] (inactive). CCN1CCN(C(=O)CCc2nc3ccccc3c(=O)[nH]2)CC1 was tested, and the AC50 was “inactive”. For CSc1nc(C2CC2)cc(-c2cccs2)c1C#N, the AC50 was “inactive”. With COc1ccccc1CNc1ncncc1-c1ccccc1OC the AC50 was 0.2 µM (active). With Oc1ccc(Cn2c(-c3ccc(O)cc3)nc3ccccc32)cc1 the activity, negative = inhibition was -21.1% [at 11.4 µM] (inactive). With COc1ccc(-c2n[nH]c(C)c2-c2ccc(Cl)cc2)c(O)c1 the AC50 was 14.1 µM (active). C=CC[C@@H]1C=C[C@H](O/N=C(\C)CCN2CCCc3nc(C)c(C)cc32)[C@H](CO)O1 was tested, and the AC50 was 2.51 µM (active). For CCCc1nnc(NC(=O)CN2C(=O)C3C4C=CC(C4)C3C2=O)s1 (stereo not given), the AC50 was 12.6 µM (active). COC(=O)c1ccc(OCC2c3cc(OC)c(OC)cc3CCN2C(=O)C2CC2)cc1 (stereo not given) was tested, and the AC50 was 17.8 µM (active). C=CCNc1nc(Cl)nc(Nc2ccc(OC)cc2)n1 was tested, and the AC50 was 14.1 µM (active). For CCOc1ccc(-c2nnn(CC(=O)Nc3cc(OC)ccc3OC)n2)cc1OCC, the AC50 was 3.55 µM (active). In the case of CCOCCCN1CC(C(=O)NCCc2ccc(C)cc2)CC1=O (stereo not given), the AC50 is reported as 15.8 µM (active). For COC(Cn1c(C)c(C(C)=O)c(C(C)=O)c1C)OC, the AC50 was “inactive”. In the case of O=C(CCCCCn1c(=S)[nH]c2cc3c(cc2c1=O)OCO3)N1CCN(C2CCCCC2)CC1, the AC50 is reported as 1.12 µM (active). O=S(=O)(O)[C@@H](c1ccccc1)[C@@H](O)c1ccccc1 was tested, and the activity, negative = inhibition was -6.22% [at 11.4 µM] (inactive). With O=C1CCCN1c1ccc(S(=O)(=O)Oc2cccc(Cl)c2)cc1[N+](=O)[O-] the AC50 was 12.6 µM (active). c1nc(NC2CCNCC2)c2cc(-c3ccoc3)ccc2n1 was tested, and the AC50 was “inactive”. In the case of O=C(OCCN1CCCCC1)c1c[nH]c2ccccc12, the AC50 is reported as “inactive”. For COc1ccc(-c2cc(C3CCN(c4ccc(C(C)=O)cc4[N+](=O)[O-])CC3)[nH]n2)cc1, the AC50 was 4.47 µM (active). CC1=CC2=NC(=O)CC(C)(C(=O)N(CC(=O)NC(C)(C)C)Cc3cccs3)N2C=C1 (stereo not given) was tested, and the AC50 was “inactive”. For CCn1c(=O)[nH]c2ccccc21, the AC50 was “inactive”. With O=C(c1cccc(F)c1)N1CCC[C@@]2(CCN(c3ccncc3)C2)C1 the AC50 was 0.316 µM (active). In the case of COc1cccc(Cn2c(=O)c(-c3cc(F)cc(F)c3)nc3cnc(N(C)C)nc32)c1, the AC50 is reported as “inactive”. CC1(C)Cc2c(sc3nc(SCC(=O)NCc4ccccc4)n(-c4ccccc4)c(=O)c23)CS1 was tested, and the AC50 was 3.55 µM (active). In the case of CN(C)C(=O)c1ccc(-c2nc(N(C)Cc3ccco3)c3ccccc3n2)cc1, the AC50 is reported as “inactive”. Cc1cc(NCCO)c2ccccc2n1 was tested, and the AC50 was “inactive”. With Cc1ccc(C(=O)C(OC(=O)CN2C(=O)c3ccccc3C2=O)c2ccccc2)cc1 (stereo not given) the AC50 was 7.94 µM (active). In the case of OC[C@@H]1NC[C@@H](O)[C@@H](O)[C@H]1O, the AC50 is reported as “inactive”. In the case of Cc1oc(-c2ccccc2)cc1C(=O)Nc1ccc(N(C)C)cc1, the AC50 is reported as 17.8 µM (active). CCOC(=O)CSc1nc2ccccc2c(=O)n1CC1CCC(C(=O)NCc2ccco2)CC1 (stereo not given) was tested, and the AC50 was 5.01 µM (active). In the case of CCCCC1(C)NC(=O)c2c(C)sc(C(=O)OCC)c2N1 (stereo not given), the AC50 is reported as 17.8 µM (active). With CCn1c(C)[n+](CCCS(=O)(=O)[O-])c2cc(Cl)c(Cl)cc21 the AC50 was “inactive”. CNNCc1ccc(C(=O)NC(C)C)cc1 was tested, and the AC50 was “inactive”. For Cc1nc(SCC(=O)Nc2ccc3c(c2)OCCO3)c2oc3ccccc3c2n1, the AC50 was 7.94 µM (active). With O=C(CN1CCN(S(=O)(=O)c2ccccc2)CC1)NC(=O)NCc1ccccc1 the AC50 was “inactive”. For NC(=S)N/N=C/c1ccccc1OCc1cccc(Cl)c1, the activity, negative = inhibition was -18.2% [at 2.29 µM] (inactive). Cn1c(C(N)=O)cnc1Sc1ncc(C(F)(F)F)cc1Cl was tested, and the AC50 was “inactive”. For COc1ccc(Nc2ncc3nc(-c4cccs4)c(=O)n(Cc4cccc(OC)c4)c3n2)cc1, the AC50 was “inactive”. In the case of c1ccc(CN2c3ccccc3-c3nc4ccccc4n3C2c2ccccn2)cc1 (stereo not given), the AC50 is reported as 3.16 µM (active). With O=S(=O)(c1ccccc1)N1CCC[C@@]2(CCN(c3cccc(-c4ccccc4)c3)C2)C1 the AC50 was 12.6 µM (active). For N#Cc1ccc(CN2CC3(CCN(C(=O)c4cc(C(F)(F)F)cc(C(F)(F)F)c4)CC3)C2)cc1, the AC50 was “inactive”. With CCCCCC1=C2CNC(CCC)(C(=O)OC)C=C2C(C)C1=O (stereo not given) the AC50 was 20 µM (active). For CC(C)Oc1ccc(C(=O)Nc2ccc(NC(=O)c3ccco3)c(Cl)c2)cc1, the AC50 was “inactive”. In the case of COCCn1c(=O)c(C)nc2cnc(N(C)C)nc21, the AC50 is reported as “inactive”. In the case of Clc1ccccc1-c1cc(NCCN2CCOCC2)ncn1, the AC50 is reported as “inactive”. In the case of CC1=NN(c2ccc(C)cc2C)C(=O)C1C(c1ccccc1)C1C(=O)N(c2ccc(C)cc2C)N=C1C (stereo not given), the AC50 is reported as 11.2 µM (active). In the case of Cc1cc(NC(=O)COC(=O)c2ccc(NS(=O)(=O)c3ccc(C)c(C)c3)cc2)no1, the AC50 is reported as 5.01 µM (active). With N=C(N)C(N=Nc1ccccc1)C(=N)N (stereo not given) the activity, negative = inhibition was -1.93% [at 11.4 µM] (inactive). For O=Nc1ccc(NOC(=O)c2ccc(Br)cc2)cc1, the AC50 was “inactive”. In the case of CC1(C)Cc2ccccc2C(N/N=C/c2cccc(F)c2)=N1, the activity, negative = inhibition is reported as 14.5% [at 2.29 µM] (inactive).
